Inhibition data for 87 compounds are collected here from PubChem BioAssay AID372 (MTDP, 2006).

Each structure is given as a SMILES string. The campaign covered roughly 100,000 compounds. About 770 (0.77%) were called active. The sample holds actives, similar compounds and a random draw of the others, so the mix is not that of the screen. Unmarked numbers belong to inactive results. No stated cut-off is given here; in the data, active means inhibition above about 50%; inactive means the rest.

For this assay, the target named is Gag-Pol polyprotein (Human immunodeficiency virus type 1 group M subtype B (isolate HXB2)) (UniProt P04585). The experiment in a line: RNase H inhibition, HIV 1 Gag Pol polyprotein, FRET biochemical assay, screening (AID 372). The note with it: HIV-1 RT RNase H, FRET RNA/DNA substrate fluorescence; at 10 µM; hits give high values.
Take `COc1ccc(C2NC(=O)NC(C)=C2C(=O)OCC(Cl)(Cl)Cl)cc1OC` (configuration not stated): the inhibition is 2%.
For `Cc1ccc(N2NC(=O)/C(=C/c3ccc(-c4cc([N+](=O)[O-])ccc4C)o3)C2=O)cc1`, the inhibition was 13%.
In the case of `COc1ccccc1/C=C/C(=O)c1c(-c2ccccc2)c2cc(C)ccc2[nH]c1=O`, the inhibition is 59% (active).
For the compound `O=c1nc(/C=C/c2ccc(-c3ccc(Cl)c([N+](=O)[O-])c3)o2)cc(C(F)(F)F)[nH]1`, the inhibition was 54% (active).
The value for `Cc1nnc(NC(=O)Cc2ccc(Br)cc2)s1` was 3%; that for `COc1ccc(-n2nc3ccc(NC(=O)c4ccc(I)cc4)cc3n2)cc1` was 51% (active).
The same measure for `COc1cccc(NC(=O)Nc2nnc(-c3ccccc3SCc3ccccc3F)s2)c1`: 23%; for `O=C1C=C/C(=N\S(=O)(=O)c2ccc(Cl)cc2)C=C1Cl`: 37%; for `Cc1ccc(C(=O)NC(=S)Nc2c(C)cccc2C)cc1`: 53% (active).
Take `NC1=NC(=O)/C(=C/c2ccc(OC(=O)c3cccc4ccccc34)cc2)S1`: the inhibition was 20%.
Consider `Cc1ccc(C(=O)Nc2ccc(-c3nc4cc(Cl)cc(Cl)c4o3)cc2)cc1`, for which the inhibition was 11%.
As to `COc1ccc(N2C(=O)/C(=C/c3ccc(-c4ccc([N+](=O)[O-])cc4Cl)o3)SC2=S)cc1`, the inhibition was 18%.
On to `C=CCn1c(=O)c(C(=O)NCCCO)c(O)c2ccccc21`, for which the inhibition is 11%.
For the compound `O=C(NC1CCCCC1)c1cccc(C(F)(F)F)c1`, the inhibition is 11%.
Turning to `COc1ccc(C(=O)NC(=S)Nc2nc(-c3ccccc3)cs2)cc1Cl`, the inhibition was 16%.
The same measure for `Cc1nc2ccccn2c1-c1csc(Nc2ccc([N+](=O)[O-])cc2)n1`: 14%; for `CCOC(=O)c1c(NC(C)=O)sc2c1CCc1ccccc1-2`: 1%.
Take `O=C(Nc1ccc(Cl)c(Cl)c1)OCCOc1ccccc1Cl`: the inhibition is 48%.
On to `CCOc1cc(C)cc2oc(=O)c(Cc3ccccc3)c(C)c12`, for which the inhibition is 46%.
For the compound `COc1ccc(OC)c(C2NC(=S)NC(C)=C2C(=O)OCCc2ccccc2)c1` (configuration not stated), the inhibition is 21%.
With `Oc1ccccc1/C=N/n1c(-c2ccccc2)n[nH]c1=S`, the inhibition is 11%.
`CCOC(=O)C1=C(C)N=c2s/c(=C\c3ccc(-c4ccc(OC)cc4[N+](=O)[O-])o3)c(=O)n2C1c1ccc(OC)cc1` (configuration not stated): the inhibition is 0%.
Consider `Brc1ccc(-c2nnnn2-c2ccccc2)cc1`, for which the inhibition is 12%.
On to `O=C(c1c(Cl)cccc1Cl)N1CCN(c2ccc(F)cc2)CC1`, for which the inhibition is 54% (active).
`CCOC(=O)c1c2c(n(C)c1C)C=C(Br)C(=O)C2=O`: the inhibition is 4%.
The value for `CS(=O)(=O)N(Cc1ccc(Cl)cc1)c1ccc(C(=O)N2CCCC2)cc1` was 57% (active); that for `CN1CCN(S(=O)(=O)c2ccc([N+](=O)[O-])cc2)CC1` was 0%.
As for `CC(=O)c1cccc(N/C=C\C(=O)c2ccc(Cl)c(Cl)c2)c1`, the inhibition was 10%.
On to `O=C1OC(/C=C/c2ccccc2)=NC/1=C/c1ccc(-c2ccc3c(c2)C(=O)NC3=O)o1`, for which the inhibition was 33%.
`O=C1NC(=O)C(=Cc2cccn2-c2ccc(Cl)cc2)C(=O)N1`: the inhibition was 57% (active).
With `COc1ccc(OC)c(/C=C/C(=O)c2c(-c3ccccc3)c3cc(Br)ccc3[nH]c2=O)c1`, the inhibition was 37%.
`Cc1ccc(S(=O)(=O)Oc2cccc(/C=C3\SC(N)=NC3=O)c2)cc1`: the inhibition was 15%.
The same measure for `O=C(NC(=S)Nc1ccc(O)c(-c2nc3ccccc3o2)c1)c1ccc([N+](=O)[O-])cc1`: 9%.
In the case of `O=C(N/N=C/c1ccc(/C=N/NC(=O)c2cccc([N+](=O)[O-])c2)cc1)c1cccc([N+](=O)[O-])c1`, the inhibition is 12%.
For `O=C(Nc1ccc(-c2ccc(Cl)cc2)cc1)C1CC1`, the inhibition was 6%.
For the compound `Cc1cccc(OCC(=O)Nc2cccc(-c3nc4ccccc4s3)c2)c1`, the inhibition is 9%.
`COc1cc(NC(=O)c2cc(Cl)ccc2OC)ccc1NC(=O)c1cc2ccccc2o1`: the inhibition was 55% (active).
`C=CCN1C(=O)/C(=C\c2ccc(OCc3ccccc3C)c(OC)c2)SC1=S`: the inhibition was 16%.
For the compound `Cc1ccc(NC(=O)CSc2nc3ccccc3s2)cc1C`, the inhibition is 41%.
For the compound `Cc1cc(S(=O)(=O)Oc2ccc3ccccc3c2)c(Cl)cc1Cl`, the inhibition was 42%.
Consider `CCCn1c(O)c(N=NC(=O)C2COc3cc4ccccc4cc3O2)c2ccccc21` (configuration not stated), for which the inhibition was 34%.
Consider `C/C(=N/Nc1cc(-c2ccccc2)nc(-c2ccccc2)n1)c1ccc(O)cc1`, for which the inhibition is 4%.
The same measure for `COc1cccc(C(=O)NCc2ccccc2OC)c1`: 2%; for `COc1ccc2c(c1)-c1c(ssc1=S)C(C)(C)N2C(=O)CN1C(=O)c2ccccc2C1=O`: 0%.
On to `O=c1c(-c2ccccc2Cl)coc2c(O)c(O)ccc12`, for which the inhibition was 55% (active).
Take `Cc1ccc(NC(=S)NC(=O)/C=C/c2ccccc2)cc1C`: the inhibition is 9%.
As to `COc1ccc(OC)c(/C=C/C(=O)c2c(-c3ccccc3)c3cc(Cl)ccc3[nH]c2=O)c1`, the inhibition was 50% (active).
Turning to `COc1cccc(OC)c1OCC(O)CN1CCC(CN2C(=O)c3cccc4cccc(c34)C2=O)CC1` (configuration not stated), the inhibition is 19%.
Regarding `Cc1ccc(-c2n[nH]c(=S)n2N=Cc2ccc(O)c(O)c2)cc1`, the inhibition was 60% (active).
For the compound `COc1ccc(C(=O)N2CCN(S(=O)(=O)c3ccccc3)CC2)cc1`, the inhibition is 21%.
For `COc1ccc(NC(=O)c2c(-c3c(Cl)cccc3Cl)noc2C)c([N+](=O)[O-])c1`, the inhibition was 1%.
The same measure for `Cc1c(Cl)cccc1-c1ccc(C(=O)Nc2ccc(-c3nc4ccccc4o3)cc2)o1`: 54% (active); for `O=C(COC(=O)c1ccccc1I)c1ccc2c(c1)OCCO2`: 57% (active).
Take `CCOC(=O)C1=C(C)N=c2s/c(=C\c3ccc(-c4cc(C)c(C)c([N+](=O)[O-])c4)o3)c(=O)n2C1c1ccc(Cl)cc1` (configuration not stated): the inhibition is 37%.
The value for `COc1cc(C(=O)NN2C(=O)/C(=C/c3ccc(OC)c(OC)c3)SC2=S)ccc1O` was 61% (active); that for `Cc1ccc2nc(NNC(=O)CCC(=O)O)nc(-c3ccccc3)c2c1` was 15%.
The same measure for `Cc1nnc(SCc2ccc(F)cc2)s1`: 0%; for `CCCSc1nc2ccccc2c(=O)n1CC1CCCCC1`: 1%; for `CCOc1ccc(C(=O)NC(=S)Nc2ccccn2)cc1Cl`: 12%.
The same measure for `Cc1cc2nn(-c3ccccc3)nc2cc1NC(=O)c1ccc([N+](=O)[O-])cc1Cl`: 22%; for `COCCCNC(=O)CN(c1ccc(Cl)cc1)S(=O)(=O)c1ccccc1`: 0%; for `COc1ccc(CNC(=O)C(=O)Nc2ccc(OC)cc2)cc1`: 0%.
As to `O=C(CSc1nc2ccc(N3C(=O)c4ccccc4C3=O)cc2s1)Nc1ccc(F)cc1`, the inhibition is 11%.
In the case of `O=C(N/N=C/c1coc2ccccc2c1=O)c1cc(O)cc(O)c1`, the inhibition is 55% (active).
Turning to `O=c1c2ccccc2c(-c2ccccc2)nn1CCc1ccccc1`, the inhibition was 53% (active).
For `COc1ccc(-n2nc3cc(C)c(NC(=O)/C=C/c4ccccc4)cc3n2)cc1`, the inhibition was 42%.
For the compound `O=C1C(Cl)=CC(=NS(=O)(=O)c2ccc(Cl)cc2)c2ccccc21`, the inhibition was 8%.
Take `O=C(NC(=S)Nc1nc(-c2cccc([N+](=O)[O-])c2)cs1)c1ccc(Cl)cc1`: the inhibition was 35%.
`Cc1ccc(/C(O)=C2\C(=O)C(=O)N(CCCC(=O)O)C2c2ccc(F)cc2)cc1` (configuration not stated): the inhibition was 4%.
Consider `Cc1ccc(OCCOc2cccc(/C=C3/SC(=S)NC3=O)c2)cc1`, for which the inhibition was 56% (active).
In the case of `COc1cc(/C=C2\SC(=Nc3ccc(C)c(Cl)c3)NC2=O)cc(OC)c1OC`, the inhibition was 21%.
As to `COc1ccc(OC)c(NC(=O)c2ccc(N(C)S(=O)(=O)c3ccccc3)cc2)c1`, the inhibition is 13%.
The value for `Clc1cccc(-c2ccc(/C=N/Nc3nc4ccccc4s3)o2)c1` was 4%.
For `COc1ccc(-n2nc3ccc(NC(=O)c4ccc(OC)c([N+](=O)[O-])c4)cc3n2)cc1`, the inhibition is 3%.
With `CCOc1ccc(-n2sc3c(c2=S)-c2ccc(OC)cc2NC3(C)C)cc1`, the inhibition is 2%.
Regarding `COc1ccc(OC)c(CN2CCN(Cc3cccc(Br)c3)CC2)c1`, the inhibition was 5%.
With `O=C(O)CCCN1C(=O)/C(=C/c2cccc(Br)c2)SC1=S`, the inhibition is 10%.
In the case of `COc1ccc(-c2n[nH]c(=S)n2N=Cc2ccc(-c3ccccc3)cc2)cc1`, the inhibition is 45%.
The value for `CCCC1(CCC)NC(=S)N(c2nc3ccccc3s2)N1` was 7%; that for `O=C1NC(=O)N(Cc2ccco2)C(=O)/C1=C\c1ccc(-c2ccc(Cl)c([N+](=O)[O-])c2)o1` was 35%; that for `CCCOC(=O)c1c(NC(=O)Cc2ccc(OC)cc2)sc2c1CCCC2` was 40%.
Take `COc1cc2ccccc2cc1C(=O)Nc1ccc(Cl)c(Cl)c1`: the inhibition was 24%.
The value for `COc1cccc(C=C2C(=O)c3ccccc3C2=O)c1` was 0%.
Consider `N#C/C(=C\c1ccc(-c2ccc([N+](=O)[O-])cc2Br)o1)C(N)=O`, for which the inhibition is 22%.
For `CCOC(=O)C1=C(C)N=c2s/c(=C\c3ccc(-c4ccc(C)c([N+](=O)[O-])c4)o3)c(=O)n2C1c1ccc2c(c1)OCO2` (configuration not stated), the inhibition was 8%.
In the case of `Cc1nc(-c2ccccc2)sc1C(=O)Nc1ccc(Br)cc1`, the inhibition was 15%.
On to `Clc1ccccc1-c1nc(-c2cccnc2)no1`, for which the inhibition was 20%.

What is called inhibition is the share of the control response that was lost under treatment.
